Measurements from the supplement of paper PMC9262897, “Low-cost anti-mycobacterial drug discovery using engineered E. coli” (Nature Communications, 2022).
Structures can show the parent of a compound that is named as a salt. ± gives the standard deviation of the averaged measurements.

system: E. coli TESEC Alr+ wild-type control; assay: growth (OD600 after 10 h); higher = more growth (less inhibition); conditions: compound 0.1 mM; raw OD600 reference: median of DMSO wells 0.49, cell-free background 0.052
Method: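 TESEC Mtb Alr E. coli (ΔaraC ΔtolC ΔentC Δalr ΔdadX, arabinose-inducible Mtb Alr) or the Alr+ wild-type control strain, grown in defined M9-fructose medium without D-alanine in 96-well plates with Prestwick library compounds at 0.1 mM and 1% DMSO. Low Alr induction is 0.1 µM arabinose and high induction is 10 mM arabinose.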

Row | SMILES | growth
1 | CCCCCCCCNC(C)C(O)c1ccc(SC(C)C)cc1 (stereo not given) [Suloctidil] | 0.0529 ± 0.0091
2 | CC(=O)Oc1cc(C(C)C)c(OCCN(C)C)cc1C [Moxisylyte hydrochoride] | 0.533 ± 0.029
3 | O=C(OCCOCCO)c1ccccc1Nc1cccc(C(F)(F)F)c1 [Etofenamate] | 0.0535 ± 0.0025
4 | CC(=O)N1CCN(c2ccc(OCC3COC(Cn4ccnc4)(c4ccc(Cl)cc4Cl)O3)cc2)CC1 (stereo not given) [Ketoconazole] | 0.0814 ± 0.011
5 | CO/N=C(\C(=O)N[C@@H]1C(=O)N2C(C(=O)OC(C)OC(C)=O)=C(COC(N)=O)CS[C@H]12)c1ccco1 (stereo not given in full) [Cefuroxime axetil] | 0.427 ± 0.051
6 | CN(N=O)C(=O)N[C@H]1C(O)O[C@H](CO)[C@@H](O)[C@@H]1O (mixture of isomers) [Streptozotocin] | 0.226 ± 0.025
7 | C[C@@H](O)[C@H]1C(=O)N2C(C(=O)O)=C(SCCNC=N)C[C@H]12 [Imipenem] | 0.271 ± 0.022
8 | c1ccc(CNc2ncnc3nc[nH]c23)cc1 [Aminopurine, 6-benzyl] | 0.509 ± 0.077
9 | CCn1cc(C(=O)O)c(=O)c2cc(F)c(N3CCNC(C)C3)c(F)c21 (stereo not given) [Lomefloxacin hydrochloride] | 0.0513 ± 0.0014
10 | COc1cnc(NS(=O)(=O)c2ccc(N)cc2)nc1 [Sulfameter] | 0.516 ± 0.12
11 | CN(C)CC/C=C1/c2ccccc2Sc2ccc(Cl)cc21 [Chlorprothixene hydrochloride] | 0.157 ± 0.12
12 | Cc1onc(-c2c(Cl)cccc2Cl)c1C(=O)N[C@@H]1C(=O)N2[C@@H]1SC(C)(C)[C@@H]2C(=O)O [Dicloxacillin sodium salt hydrate] | 0.516 ± 0.11
13 | CC(C)(C)NC[C@H](O)COc1cccc2c1CCCC2=O [(-) -Levobunolol hydrochloride] | 0.613 ± 0.048
14 | CC[C@H](C)[C@H]1O[C@]2(CC[C@@H]1C)C[C@@H]1C[C@@H](CC=C(C)C(O[C@H]3C[C@H](OC)[C@@H](O[C@H]4C[C@H](OC)[C@@H](O)[C@H](C)O4)[C@H](C)O3)[C@@H](C)C=CC=C3CO[C@@H]4[C@H](O)C(C)=C[C@@H](C(=O)O1)[C@]34O)O2 (stereo not given in full) [Ivermectin] | 0.525 ± 0.066
15 | CC(C)(Oc1ccc(C2CC2(Cl)Cl)cc1)C(=O)O (stereo not given) [Ciprofibrate] | 0.515 ± 0.079
16 | CCOC(=O)Nc1ccc2c(c1)N(C(=O)CCN1CCOCC1)c1ccccc1S2 [Moricizine hydrochloride] | 0.354 ± 0.0077
17 | C[C@@H]1CCC[C@H](C)N1NC(=O)c1ccc(Cl)c(S(N)(=O)=O)c1 [Clopamide] | 0.581 ± 0.048
18 | CN(C)CCn1nnnc1SCC1=C(C(=O)O)N2C(=O)[C@@H](NC(=O)Cc3csc(N)n3)[C@H]2SC1 [Cefotiam hydrochloride] | 0.166 ± 0.096
19 | C=CC[N@@+]12CC[C@@]34c5ccccc5N5/C=C6/[C@H]7C[C@H]8[C@@]9(CC[N@@+]8(CC=C)C/C7=C/CO)c7ccccc7N(/C=C(/[C@@H](C[C@@H]31)/C(=C\CO)C2)[C@H]54)[C@@H]69 [Alcuronium chloride] | 0.456 ± 0.037
20 | NC(CO)C(=O)NNCc1ccc(O)c(O)c1O (stereo not given) [Benserazide hydrochloride] | 0.465 ± 0.036

Row | SMILES | growth
21 | NCCc1c[nH]cn1 [Histamine dihydrochloride] | 0.501 ± 0.067
22 | C#CCN(C)Cc1ccccc1 [Pargyline hydrochloride] | 0.516 ± 0.11
23 | c1ccc([C@H]2CN3CCSC3=N2)cc1 [Levamisole hydrochloride] | 0.511 ± 0.054
24 | CN(C)CCC[C@@]1(c2ccc(F)cc2)OCc2cc(C#N)ccc21 [Escitalopram oxalate] | 0.435 ± 0.007
25 | CC(=O)N(CC(O)CN(C(C)=O)c1c(I)c(C(=O)NCC(O)CO)c(I)c(C(=O)NCC(O)CO)c1I)c1c(I)c(C(=O)NCC(O)CO)c(I)c(C(=O)NCC(O)CO)c1I (stereo not given) [Iodixanol] | 0.537 ± 0.093
26 | CN(C)CCCC1(c2ccc(F)cc2)OCc2cc(C#N)ccc21 (stereo not given) [Citalopram Hydrobromide] | 0.476 ± 0.068
27 | O=P(O)(O)C(Cl)(Cl)P(=O)(O)O [Clodronate] | 0.528 ± 0.084
28 | COc1ccc(Cl)cc1C(=O)NCCc1ccc(S(=O)(=O)NC(=O)NC2CCCCC2)cc1 [Glibenclamide] | 0.355 ± 0.032
29 | CN1C(=O)CC(c2ccccc2)C1=O (stereo not given) [Phensuximide] | 0.544 ± 0.076
30 | O=c1[nH]c(=O)n([C@H]2C[C@H](O)[C@@H](CO)O2)cc1I [Idoxuridine] | 0.483 ± 0.064
31 | COC(=O)C1=C(C)NC(C)=C(C(=O)OCCN(C)Cc2ccccc2)C1c1cccc([N+](=O)[O-])c1 (stereo not given) [Nicardipine hydrochloride] | 0.0588 ± 0.0012
32 | CC(=O)Oc1ccccc1C(=O)O [Acetylsalicylic acid] | 0.504 ± 0.027
33 | O=C(O)CCNC(=O)c1ccc(/N=N/c2ccc(O)c(C(=O)O)c2)cc1 [Balsalazide Sodium] | 0.465 ± 0.057
34 | COc1cc2c(cc1OC)C(=O)C(CC1CCN(Cc3ccccc3)CC1)C2 (stereo not given) [Donepezil hydrochloride] | 0.56 ± 0.055
35 | CC(C)/N=c1\cc2n(-c3ccc(Cl)cc3)c3ccccc3nc-2cc1Nc1ccc(Cl)cc1 [Clofazimine] | 0.154 ± 0.012
36 | CCC(C)(C)C(=O)O[C@H]1C[C@@H](C)C=C2C=C[C@H](C)[C@H](CC[C@@H]3C[C@@H](O)CC(=O)O3)[C@H]21 [Simvastatin] | 0.311 ± 0.016
37 | CC(C)(CO)C(O)C(=O)NCCCO (stereo not given) [Panthenol (D)] | 0.5 ± 0.047
38 | Cc1nnc(NS(=O)(=O)c2ccc(N)cc2)s1 [Sulfamethizole] | 0.462 ± 0.018
39 | CN1C(=O)OC(C)(C)C1=O [Trimethadione] | 0.553 ± 0.073
40 | CCN(CC)CCNC(C(=O)OCCC(C)C)c1ccccc1 (stereo not given) [Camylofine chlorhydrate] | 0.559 ± 0.084
